GPT2 inhibitor = blocks human glutamate pyruvate transaminase 2; Q8TD30; Recombinant GPT2, coupled pyruvate oxidase/HRP Amplex Red fluorescence; Potency, µM (top dose mostly 57.7 µM), for inactives: at the top dose activity change, negative = inhibition, usual class: inhibitors; 100,000 tested, 0.25% active; AID 1671188; further: nearly all actives have a fitted effect of over 60% in size
Target sequence (Q8TD30 whole entry, looked up): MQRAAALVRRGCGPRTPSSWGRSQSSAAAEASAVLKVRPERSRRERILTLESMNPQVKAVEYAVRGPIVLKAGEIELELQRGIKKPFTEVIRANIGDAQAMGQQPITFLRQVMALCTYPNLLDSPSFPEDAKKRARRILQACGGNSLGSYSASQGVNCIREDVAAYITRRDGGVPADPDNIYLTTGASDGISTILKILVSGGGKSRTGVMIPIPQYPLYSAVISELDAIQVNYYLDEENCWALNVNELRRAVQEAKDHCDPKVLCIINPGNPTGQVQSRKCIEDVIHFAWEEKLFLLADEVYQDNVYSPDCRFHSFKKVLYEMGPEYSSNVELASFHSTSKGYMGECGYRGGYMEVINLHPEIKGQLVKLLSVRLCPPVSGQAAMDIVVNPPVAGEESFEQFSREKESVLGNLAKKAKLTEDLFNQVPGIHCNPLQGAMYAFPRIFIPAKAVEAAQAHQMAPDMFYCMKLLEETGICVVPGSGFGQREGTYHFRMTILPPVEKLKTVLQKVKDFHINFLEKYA
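Recombinant GPT2 (10ng/uL) with 250uM a-KG and 2mM L-alanine, 30 min at room temperature, in HEPES pH 7.5 buffer. Pyruvate detected by pyruvate oxidase/HRP/Amplex Red fluorescence after 30 min in the dark; AOA (50uM) as positive control.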
HEK293 tox = kills HEK 293 cells; HEK 293 viability, ATP luminescence (CellTiter-Glo), 48-72 h; Potency, µM (series often up to 115 µM), for inactives: at the highest dose activity change, negative = cytotoxicity, usual class: inhibitors; 94,000 tested, 6.6% active; further: nearly all actives have a fitted effect of over 60% in size
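250 HEK 293 cells/well; compound by pintool; incubated 48 or 72 hr at 37 degree Celsius; CellTiter-Glo added, 10 min RT, luminescence imaged.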
hNpr1 antagonist = antagonists of human natriuretic peptide receptor Npr1; HEK293 hNpr1 GloSensor cGMP, ANP-stimulated luminescence; P16066; Potency, µM (highest dose often 46.3 µM), for inactives: top-dose activity change, negative = inhibition, most hits filed as inhibitors; 76,000 tested, 1.6% active; calls by dose curve; further: nearly all actives have a fitted effect of over 60% in size
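Compound pre-incubated 30 min at room temperature on GloSensor-loaded HEK293 cells stably carrying hNpr1 and the pGS-40F cGMP biosensor. Stimulation uses hNppA at 0.1 nM final; luminescence is taken at baseline and 20 min post-agonist.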
Luciferase inh = Photinus pyralis luciferase inhibition; P08659; purified P. pyralis luciferase, luminescence, biochemical; Potency, µM (highest dose often 115 µM), most hits filed as inhibitors; 76,000 tested, 2.5% active; further: nearly all actives have a fitted effect of over 65% in size
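Inhibitors were tested against purified firefly luciferase in a biochemical, low-substrate format (both substrates at 10uM) and luminescence measured with a CCD imager.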
NIH3T3 tox = NIH 3T3 cell cytotoxicity; NIH 3T3 viability, CellTiter-Glo ATP luminescence, 48-72 h; Potency, µM (top dose mostly 96.7 µM), for inactives: top-dose activity change, negative = cytotoxicity, actives largely listed as inhibitors; 94,000 tested, 4.3% active; AID 1345082; further: nearly all actives have a fitted effect of over 55% in size
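Cytotoxicity was measured by CellTiter-Glo ATP luminescence after 48 or 72 h compound exposure at 37 °C. Mouse NIH 3T3 fibroblasts were seeded at 400 cells/well and dosed by 23 nL pin transfer.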
* = called active by the depositor; i = inactive; ? = inconclusive; · = no result shown; [ ] = dose if it differs, or a comment. The list is not random: actives were taken first. Their share in the collection is about 10%. Unless noted, the call rests on the fitted dose curve; in most records, active means well fitted curve in the direction sought with a large enough effect; inconclusive means small, poorly fitted or top-dose-only effect, or another doubt; inactive means no such curve, though single readings can be large; an effect the other way counts as inactive or inconclusive. On the % scale 0 is the no-effect control and ±100 the full control effect; potency means the concentration at half of the fitted maximal effect.

SMILES	GPT2 inhibitor	HEK293 tox	hNpr1 antagonist	Luciferase inh	NIH3T3 tox
Cn1nc(C2CCCCC2)cc1[C@H]1CN2CC[C@H]1C[C@@H]2CNC(=O)COc1ccccc1	i	45µM*	0%	i	?
COc1cc2c(cc1Oc1ccccc1)NC(=O)C21CCN(C(=O)c2cccnc2)CC1	3%[88.5 µM]	56µM*	-24%[70.6 µM]	i	?
COc1ccc(-c2cc([C@H]3CN4CC[C@H]3C[C@@H]4CNC(=O)c3cccs3)n(C)n2)cc1OC	i	?	-3%	i	?
CCC(CC)c1cc([C@H]2CN3CC[C@H]2C[C@@H]3CO)nc(-c2ccncc2)n1	-12%[88.5 µM]	112µM*	-28%[70.6 µM]	i	112µM*
CC[C@H]1CN2CC[C@H]1C[C@@H]2CNC(=O)c1ccc(-c2ccccc2)cc1	-5%[88.5 µM]	89µM*	2%[70.6 µM]	i	?
CN1CCNc2cc(NCc3ccccc3)ncc2C1	?	?	-2%[70.6 µM]	25µM*	89µM*
Cc1nc(-c2ccc(N(C)C)cc2)cc([C@H]2CN3CC[C@H]2C[C@@H]3CNC(=O)N2CCOCC2)n1	i	?	0%	i	?
Cn1nc(-c2ccc3ccccc3c2)cc1[C@H]1CN2CC[C@H]1C[C@@H]2CNC(=O)Nc1ccccc1	-3%	?	0%	i	20µM*
CC(C)N1CC2CCC(C1)N2Cc1ccc(-c2cncnc2)cc1	i	-6%[172 µM]	19%[70.6 µM]	i	-15%[138 µM]
CCC(CC)c1cc([C@H]2CN3CC[C@H]2C[C@@H]3CNC(=O)c2ccc(C)cc2)nc(-c2ccncc2)n1	?	45µM*	-12%	i	?
COc1ccc(NC(=O)N2[C@H]3CC[C@@H]2c2cnc(C)nc2C3)cc1OC	?	i	5%	i	i
O=S(=O)(NC[C@H]1C[C@@H]2CCN1C[C@@H]2CN1CCCC1)c1ccc(Cl)cc1	-27%[88.5 µM]	?	-1%[70.6 µM]	i	79µM*
Cn1nc(-c2ccccc2)cc1[C@H]1CN2CC[C@H]1C[C@@H]2CNC(=O)Nc1cccc(C#N)c1	-6%	-28%	5%	i	-21%
O=C(NC[C@H]1C[C@@H]2CCN1C[C@@H]2CN1CCN(c2ccc(F)cc2)CC1)Nc1cccc(F)c1	-3%	28µM*	-19%	i	22µM*
COc1cc2c(cc1OCc1ccccc1)N(C(=O)c1cc3ccccc3[nH]1)CC21CCN(C)CC1	-3%	20µM*	-1%	i	22µM*
COc1ccc(OC)c(S(=O)(=O)NC[C@H]2C[C@@H]3CCN2C[C@@H]3c2cc(-c3ccc4ccccc4c3)nn2C)c1	1%	?	1%	i	?
Cc1ccccc1S(=O)(=O)N1[C@H]2CC[C@@H]1c1cnc(-c3ccccc3)nc1C2	i	25µM*	?	i	?
Cn1nc(-c2ccc3ccccc3c2)cc1[C@H]1CN2CC[C@H]1C[C@@H]2CNC(=O)COc1ccccc1	i	25µM*	3%	i	28µM*
CC[C@H]1CN2CC[C@H]1C[C@@H]2CN(Cc1ccc(SC)cc1)Cc1ccc(SC)cc1	-3%[88.5 µM]	7.1µM*	-14%[70.6 µM]	i	10µM*
CC(C)NC(=O)NC[C@H]1C[C@@H]2CCN1C[C@@H]2c1cc(-c2ccc3ccccc3c2)nn1C	1%[88.5 µM]	22µM*	2%[70.6 µM]	i	28µM*
O=C(O)C1=NOC2CN(Cc3cncs3)CC12 (stereo not given)	-18%[88.5 µM]	4%[172 µM]	·	·	i
COc1ccc(CNC[C@H]2C[C@@H]3CCN2C[C@@H]3c2cc(-c3ccc(F)cc3)nn2C)cc1	-10%[88.5 µM]	45µM*	1%[70.6 µM]	i	89µM*
Cc1nc(-c2ccc(C(F)(F)F)cc2)cc([C@H]2CN3CC[C@H]2C[C@@H]3CNC(=O)C(C)(C)C)n1	i	40µM*	0%	i	20µM*
CCOC(=O)[C@H]1CN([S+](=O)([O-])c2cccs2)[C@]2(C)C(=O)N(CC3CC3)c3ccccc3[C@H]12	-47%[27.3 µM]	?	·	·	?
COc1ccc(CC(=O)N2CCN(Cc3ccccc3-c3ccc(C)c(Cl)c3)CC2)cc1	i	?	·	·	?
SMILES	GPT2 inhibitor	HEK293 tox	hNpr1 antagonist	Luciferase inh	NIH3T3 tox
COc1cc2c(cc1OCc1ccccc1)N(C(=O)c1c[nH]c3ccccc13)CC21CCN(C)CC1	?	22µM*	-4%	i	20µM*
C#C[C@H]1CN2CC[C@H]1C[C@@H]2COC(=O)NCCC	i	?	0%[70.6 µM]	i	-29%[230 µM]
CC(C)CN1Cc2ccccc2-n2ccnc2C12CCN(C(=O)c1ccccc1F)CC2	i	-27%	3%	i	-7%
COCC(=O)N1[C@H]2CC[C@@H]1c1cnc(-c3ccc(F)cc3)nc1C2	i	?	1%	i	-13%
CCc1cnc(N2CCC3(CC2)C(=O)Nc2cc(Oc4ccccc4)c(OC)cc23)nc1	-14%[88.5 µM]	45µM*	-16%[70.6 µM]	i	40µM*
COc1ccc(S(=O)(=O)NC[C@H]2C[C@@H]3CCN2C[C@@H]3CN2CCCCC2)cc1	-15%[88.5 µM]	112µM*	3%[70.6 µM]	i	100µM*
COCCC(=O)N1CCC2(CC1)C(=O)Nc1cc(Oc3cccc(N(C)C)c3)c(OC)cc12	i	?	-8%	i	?
C[C@@H]1O[C@@H](OC2CCC3(C=O)C(CCC4C3CCC3(C)C(C5=CC(=O)OC5)C(O)CC43O)C2)[C@H](O)[C@H](O)[C@H]1O[C@@H]1O[C@H](CO)[C@@H](O)[C@H](O)[C@H]1O (stereo not given in full)	i	·	·	·	·
COc1ccccc1-c1cc([C@H]2CN3CC[C@H]2C[C@@H]3COC(=O)Nc2ccccc2)nc(C)n1	1%	?	-1%	i	?
CN1CCN(C[C@H]2CN3CC[C@H]2C[C@@H]3CNS(=O)(=O)c2ccccc2)CC1	2%[88.5 µM]	-4%[172 µM]	3%[70.6 µM]	i	-23%[174 µM]
CCN1CCCN(C(=O)Cc2ccccc2)CC12CCOCC2	-2%	-3%	·	·	-20%
O=C1[C@H]2CNC[C@H]2C(=O)N1CCc1ccccc1	i	1%	0%	i	-1%
Cc1nc(-c2ccc(F)cc2)cc([C@H]2CN3CC[C@H]2C[C@@H]3CNC(=O)c2ccco2)n1	-6%[88.5 µM]	?	8%[70.6 µM]	i	100µM*
O=C(NC1CC1)[C@H]1CN2CCC1C[C@@H]2Cn1cc(CCO)nn1 (stereo not given in full)	5%[88.5 µM]	0%[172 µM]	-2%[70.6 µM]	i	-19%[174 µM]
COc1cc2c(cc1CCc1ccccc1)N(C(=O)C(C)C)CC21CCN(C(C)=O)CC1	?	89µM*	4%[70.6 µM]	i	-98%[138 µM]

From PubChem
